Assay results as given in PubChem BioAssay (Tox21).
Results filed as inconclusive are left out. The source made the active and inactive calls. Unless noted, calls follow the shape of the dose curve; as a rule, active = well fitted curve in the direction sought with a large enough effect in the repeat runs; inconclusive = weak or mixed curves; inactive = no such curve, though single readings can be large; an effect the other way counts as inactive or inconclusive.

What was measured:
[1] = qHTS assay to test for compound auto fluorescence at 590 nm (red) in HepG2 cells (AID 720674)
Method in brief: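 Compound auto-fluorescence is scored relative to Rose Bengal sodium, measured at 540/590 nm in live HepG2 cultures after 1 hr compound contact (37 C, 5% CO2).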

[2] = qHTS assay to test for compound auto fluorescence at 535 nm (green) in HepG2 cells (AID 720675)
[3] = qHTS assay to test for compound auto fluorescence at 460 nm (blue) in HEK293 cells (AID 720678)
Method in brief: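 Blue-channel (Ex/Em 405/460 nm) intensity measured in HEK293 cultures after overnight compound exposure at 37C; signal expressed relative to triamterene. Cells plated 2,000 per well in 10% dialyzed FBS medium and allowed 4-5 hr to attach.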

[4] = qHTS assay to test for compound auto fluorescence at 590 nm (red) in HEK293 cells (AID 720679)
Method in brief: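 Red-channel autofluorescence (Ex/Em 540/590 nm; Rose Bengal sodium reference) was measured after overnight 37C, 5% CO2 exposure of attached HEK293 cells, 2,000 per well in medium with 10% dialyzed FBS.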

[5] = qHTS assay to test for compound auto fluorescence at 535 nm (green) in HEK293 cells (AID 720680)
[6] = qHTS assay to test for compound auto fluorescence at 460 nm (blue) in HEK293 cell free culture (AID 720681)
Method in brief: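 Test compounds were pinned into cell-free culture medium (DMEM with 10% FBS) and fluorescence was read directly at Ex/Em 405/460 nm. Signals were expressed as fluorescence equivalents of triamterene, with DMSO vehicle as control.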

[7] = qHTS assay to test for compound auto fluorescence at 535 nm (green) in HEK293 cell free culture (AID 720682)
Method in brief: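 Read-out: 485/535 nm fluorescence intensity, calibrated against fluorescein. Medium only (DMEM + 10% FBS, no cells); test compound or DMSO vehicle added by pintool before plate reading.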

[8] = qHTS assay to test for compound auto fluorescence at 590 nm (red) in HEK293 cell free culture (AID 720683)
Method in brief: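 Tox21 10K library compounds were pinned into cell-free DMEM with 10% FBS and fluorescence was read at excitation 540 nm. Activity is expressed as Rose Bengal sodium equivalency.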

[9] = qHTS assay to test for compound auto fluorescence at 590 nm (red) in HepG2 cell free culture (AID 720684)
Method in brief: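 Readout: intrinsic compound fluorescence at 590 nm emission after 540 nm excitation, scaled to Rose Bengal sodium. Matrix was cell-free MEM with 10% FBS; DMSO vehicle wells served as control.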

[10] = qHTS assay to test for compound auto fluorescence at 460 nm (blue) in HepG2 cell free culture (AID 720685)
Method in brief: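 Cell-free plates of MEM plus 10% FBS received 23 nL compound or DMSO vehicle; blue-channel (405/460 nm) intensity scored against triamterene as reference fluorophore.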

[11] = qHTS assay to test for compound auto fluorescence at 535 nm (green) in HepG2 cell free culture (AID 720686)
[12] = qHTS assay to test for compound auto fluorescence at 460 nm (blue) in HepG2 cells (AID 720687)
Method in brief: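 Cells (2,000/well in MEM with 10% FBS) attached overnight at 37 C, then were exposed to compound or DMSO for 1 hr at 37 C, 5% CO2. Fluorescence read at Ex/Em 405/460 nm, expressed as triamterene-equivalent signal.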

[13] = molecular target: Luciferin 4-monooxygenase (Photinus pyralis) (UniProt P08659); experiment: qHTS assay to identify small molecule inhibitors of firefly luciferase (AID 1224835); also: series mostly up to about 120 µM; nearly all actives have a fitted effect of over 25% in size
Method in brief: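 Quantitative HTS format; KM concentrations of both substrates. Purified P. pyralis FLuc activity quantified from luminescence images.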

[14] = qHTS RealTime-Glo MT Cell Viability Assay in HEK293 cells - 0 hour (AID 1224880); also: top concentration of the series differs between compounds; nearly all actives have a fitted effect of over 45% in size
Method in brief: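 Measured as luminescence from the same continuously cultured HEK293 wells at successive time points (0, 8, 16, 24, 32, 40 h) after compound addition. Reagent present from seeding; dosing at 5 h; incubation 37 C.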

[15] = qHTS assay to identify small molecule HDAC inhibitors (AID 1259364);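 also: wild-type HCT-116 cells with endogenous class I/II HDAC activity; top concentration of the series differs between compounds; nearly all actives have a fitted effect of over 45% in size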
Method in brief: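 After a 2 hr compound incubation (37C, 5% CO2), HCT-116 cells seeded at 1,500/well the day before received HDAC-Glo reagent; signal read as luminescence after 30 min at room temperature.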

[16] = qHTS assay to identify small molecule antagonists of the progesterone receptor (PR) signaling pathway - cell viability counter screen (AID 1346798); also: series mostly up to about 92 µM; nearly all actives have a fitted effect of over 50% in size
Method in brief: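 PR-UAS-bla HEK293T cells in medium with 2% charcoal-stripped FBS were treated with compounds plus R5020 for 16 hr at 37C. Cell viability was then read by CellTiter-Glo luminescence after 30 min at room temperature in the same wells.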

[17] = qHTS assay to identify small molecule antagonists of the estrogen related receptor (ERR) signaling pathway (AID 1224819; also: nearly all actives have a fitted effect of over 50% in size; also: potency is read from the fitted curve at half-maximal effect)
Method in brief: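 ERR reporter cells were plated at 2,000 cells/well and left 6 h at 37 C/5% CO2 before pin-tool transfer of compounds in DMSO. After 18 h at 37 C, One-Glo was added and luminescence was read 30 min later at room temperature.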

[18] = tested on: estrogen-related receptor alpha (ERRalpha) with PGC-1alpha coactivator, human; experiment: qHTS assay to identify small molecule antagonists of the estrogen related receptor signaling pathway with the pleiotropic PPARgamma coactivator (PGC) (AID 1224821; calls by dose curve;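 also: series mostly up to about 46 µM; lower luminescence signal means antagonism of PGC/ERR signalling; nearly all actives have a fitted effect of over 50% in size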)
Method in brief: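 A PGC/ERR cell line supplied by NTP is seeded, allowed 6 h at 37 C, and treated with test compounds in DMSO for 18 h. Signal is then measured as luciferase luminescence using One-Glo.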

[19] = qHTS assay to identify small molecule agonists of the estrogen related receptor signaling pathway with the pleiotropic PPARgamma coactivator (PGC) (AID 1224823)
Method in brief: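 Compounds dissolved in DMSO are added by pin tool to PGC/ERR cells that have settled for 6 h, and incubation continues 18 h at 37 C. Reporter output is measured as One-Glo luminescence.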

[20] = qHTS assay to identify small molecule agonists of the estrogen related receptor (ERR) signaling pathway (AID 1224820)
Method in brief: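 An ERR cell line provided by NTP was seeded at 2,000 cells per well and allowed to settle for 6 h before compounds in DMSO were added. After 18 h at 37 C, luciferase activity was measured by One-Glo luminescence.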

[21] = molecular target: Nuclear receptor subfamily 1 group I member 3 (Homo sapiens) (UniProt Q14994); experiment: qHTS assay to identify small molecule antagonists of the constitutive androstane receptor (CAR) signaling pathway (AID 1224838); also: nearly all actives have a fitted effect of over 40% in size
Method in brief: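 CITCO-stimulated (50 nM final) HepG2 cells stably transfected with hCAR and CYP2B6-2.2kb luciferase were exposed to compounds at 15 concentrations for 24 h at 37 C/5% CO2. A luciferase reagent was added and luminescence recorded after 30 min.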

[22] = molecular target: Acetylcholinesterase (Homo sapiens) (UniProt P22303); experiment: Acetylcholinesterase (AChE) small molecule antagonists: colormetric cell-based qHTS assay (AID 1347395; calls by dose curve; also: nearly all actives have a fitted effect of over 30% in size)
Method in brief: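 SH-SY5Y cells, plated overnight at 37 C, were exposed to compounds for 30 min at 37 C and 5% CO2. Acetylthiocholine plus DTNB was then added, and thiocholine from endogenous AChE was quantified colorimetrically after 90 min at 37 C.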

[23] = molecular target: Acetylcholinesterase (Homo sapiens) (UniProt P22303); experiment: Acetylcholinesterase (AChE) small molecule antagonists: enzyme-based qHTS assay (AID 1347397; calls by dose curve; also: nearly all actives have a fitted effect of over 55% in size); conditions: Potency: AChE enzyme activity inhibition; outcome: AChE enzyme activity inhibition
Method in brief: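 Tox21 library chemicals are tested in qHTS format against recombinant human AChE. The enzyme, dispensed at 50 mU/mL, sits with compound for 30 min at room temperature. A DTNB–acetylthiocholine cocktail follows, and colour is read after 10 min.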

[24] = molecular target: Acetylcholinesterase (Homo sapiens) (UniProt P22303); experiment: Acetylcholinesterase (AChE) small molecule antagonists: fluorescence cell-based qHTS assay (AID 1347398; calls by dose curve; also: nearly all actives have a fitted effect of over 50% in size); conditions: Potency: AChE activity; outcome: AChE activity
Method in brief: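 Cellular AChE inhibition: SH-SY5Y cells treated with test chemical for 30 min at 37 C, then acetylthiocholine hydrolysis followed over 40 min at room temperature via thiocholine-reactive Thiolite Green fluorescence (490/520 nm).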

[25] = molecular target: Acetylcholinesterase (Homo sapiens) (UniProt P22303); experiment: Acetylcholinesterase (AChE) small molecule antagonists: enzyme-based qHTS assay with human liver microsomes (AID 1347399; calls by dose curve; also: nearly all actives have a fitted effect of over 60% in size); conditions: Potency: qHTS inhibition; outcome: qHTS inhibition
Method in brief: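 Recombinant human AChE (50 mU/mL in the enzyme mix) and human liver microsomes (0.25 mg/mL final) were preincubated with compound and NADPH (0.25 mg/mL final) for 30 min at 37 C. Acetylthiocholine/DTNB was then added; thiocholine was read colorimetrically after 10 min at room temperature.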

Measured: Potency

Acetylcholinesterase (Homo sapiens), sequence (P22303 whole entry, looked up): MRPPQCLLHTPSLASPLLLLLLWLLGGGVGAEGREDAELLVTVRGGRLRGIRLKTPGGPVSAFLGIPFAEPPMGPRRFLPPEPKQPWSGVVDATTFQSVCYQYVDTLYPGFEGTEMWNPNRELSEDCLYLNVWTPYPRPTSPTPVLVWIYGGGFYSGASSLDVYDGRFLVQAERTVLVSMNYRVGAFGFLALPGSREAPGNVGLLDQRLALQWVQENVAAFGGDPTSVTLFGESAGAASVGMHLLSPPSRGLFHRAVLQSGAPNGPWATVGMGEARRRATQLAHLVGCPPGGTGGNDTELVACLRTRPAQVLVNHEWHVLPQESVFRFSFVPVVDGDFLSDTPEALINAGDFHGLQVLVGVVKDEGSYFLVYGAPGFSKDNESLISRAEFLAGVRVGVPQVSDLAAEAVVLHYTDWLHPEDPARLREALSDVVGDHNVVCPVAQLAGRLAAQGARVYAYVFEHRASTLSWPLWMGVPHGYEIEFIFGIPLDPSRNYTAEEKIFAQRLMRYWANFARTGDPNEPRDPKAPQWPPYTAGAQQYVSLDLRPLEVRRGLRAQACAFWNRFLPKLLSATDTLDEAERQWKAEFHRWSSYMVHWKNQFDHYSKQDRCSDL
Luciferin 4-monooxygenase (Photinus pyralis), sequence (P08659 whole entry, looked up): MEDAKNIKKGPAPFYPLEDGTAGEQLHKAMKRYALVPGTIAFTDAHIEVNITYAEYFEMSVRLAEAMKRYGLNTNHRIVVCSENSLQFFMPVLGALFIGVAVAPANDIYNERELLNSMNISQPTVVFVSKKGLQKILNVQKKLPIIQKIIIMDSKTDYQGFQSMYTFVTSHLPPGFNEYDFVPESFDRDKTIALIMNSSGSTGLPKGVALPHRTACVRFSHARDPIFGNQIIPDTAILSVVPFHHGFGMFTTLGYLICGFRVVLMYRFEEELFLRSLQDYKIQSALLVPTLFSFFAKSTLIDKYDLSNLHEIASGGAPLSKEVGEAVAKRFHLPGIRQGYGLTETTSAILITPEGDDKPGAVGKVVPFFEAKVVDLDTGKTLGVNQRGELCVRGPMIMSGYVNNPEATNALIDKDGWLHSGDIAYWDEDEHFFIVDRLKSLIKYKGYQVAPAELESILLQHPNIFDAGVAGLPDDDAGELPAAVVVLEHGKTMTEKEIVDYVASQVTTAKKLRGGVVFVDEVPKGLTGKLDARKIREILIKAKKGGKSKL
Nuclear receptor subfamily 1 group I member 3 (Homo sapiens), sequence (Q14994 whole entry, looked up): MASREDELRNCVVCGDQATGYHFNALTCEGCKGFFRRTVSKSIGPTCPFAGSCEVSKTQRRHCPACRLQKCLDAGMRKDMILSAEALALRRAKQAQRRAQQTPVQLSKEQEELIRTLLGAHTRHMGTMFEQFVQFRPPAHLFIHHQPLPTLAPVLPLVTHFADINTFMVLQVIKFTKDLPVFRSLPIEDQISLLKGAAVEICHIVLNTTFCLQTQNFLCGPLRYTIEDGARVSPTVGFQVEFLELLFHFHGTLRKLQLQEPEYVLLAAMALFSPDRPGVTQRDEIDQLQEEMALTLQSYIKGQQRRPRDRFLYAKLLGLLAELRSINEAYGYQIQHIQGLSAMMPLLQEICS

Cc1ccc2ccccc2c1C
not listed: [17] | [18] | [19] | [20] | [21] | [22] | [23] | [24] | [25]
inactive: all other assays above

Nc1ncnc2c1ncn2[C@@H]1O[C@H](COP(=O)(O)CP(=O)(O)OP(=O)(O)O)C(O)[C@H]1O (some centres not stated)
inactive: [17] | [18] | [19]

C[C@]12Cc3cn4c(nc3C=C1CCC1C2CC[C@@]2(C)[C@H]1CC[C@@]2(O)C#N)nc1ccccc14 (some centres not stated)
active: [17] 10.6 µM
inactive: [20] | [19]

CCn1cnc2c(Nc3cccc(Cl)c3)nc(N[C@@H]3CCCC[C@@H]3N)nc21
inactive: [17] | [19]

CC1(C)[C@H](C(=O)OCc2cccc(Oc3ccccc3)c2)[C@@H]1C=C(Cl)Cl
inactive: [21] | [22] | [23] | [24] | [25]

Clc1ccc(C(c2ccc(Cl)cc2)n2cc[n+](CC(OCc3ccc(Cl)cc3Cl)c3ccc(Cl)cc3Cl)c2)cc1 (configuration not stated)
inactive: [20] | [19]
active: [17] 19.6 µM
